# Assay results as given in PubChem BioAssay (NCI).
# This is part of a sample that, as a whole, favours compounds with a hit. Of some 83,000 tested, about 20% had one in any assay.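 Interpretation: 100, growth as untreated; towards 0, rising growth inhibition; 0, no net growth; 0 to -100, cell death. Compounds scoring below 10 were considered active.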 Unmarked numbers belong to inactive results. The source made the active and inactive calls.
# What was measured:
# Assay in all cases: NCI-60 one-dose screen, 48 h (100 = growth as untreated, 0 = no growth, -100 = all killed)
# [1] = tested on: SR leukemia; conditions: 10 µM unless noted
# [2] = tested on: RPMI-8226 leukemia; conditions: 10 µM unless noted
# [3] = tested on: OVCAR-8 ovarian; conditions: 10 µM unless noted
# [4] = tested on: OVCAR-5 ovarian; conditions: 10 µM unless noted
# [5] = tested on: SK-OV-3 ovarian; conditions: 10 µM unless noted
# [6] = tested on: IGROV1 ovarian; conditions: 10 µM unless noted
# [7] = tested on: OVCAR-3 ovarian; conditions: 10 µM unless noted
# [8] = tested on: NCI/ADR-RES ovarian; conditions: 10 µM unless noted
# [9] = tested on: HS 578T breast; conditions: 10 µM unless noted
# [10] = tested on: OVCAR-4 ovarian; conditions: 10 µM
Structure (SMILES),growth [1],growth [2],growth [3],growth [4],growth [5],growth [6],growth [7],growth [8],growth [9],growth [10] [%]
C=C(C)[C@@H]1CC[C@]2(C(=O)NCCNCCNCCN)CC[C@]3(C)[C@H](CC[C@@H]4[C@@]5(C)CCC(=O)C(C)(C)[C@@H]5CC[C@]43C)[C@@H]12,4.96% [100 µM] (active),-30.7% [100 µM] (active),-75% [100 µM] (active),-44.1% [100 µM] (active),70.5% [100 µM],-84.8% [100 µM] (active),-72.5% [100 µM] (active),-73.3% [100 µM] (active),–,–
C=C(C)[C@@H]1CC[C@]2(COC(=O)c3ccccc3C(=O)O)CC[C@]3(C)[C@H](CC[C@@H]4[C@@]5(C)CC[C@H](OC(=O)c6ccccc6C(=O)O)C(C)(C)[C@@H]5CC[C@]43C)[C@@H]12,63.8% [100 µM],28.4% [100 µM],46.7% [100 µM],105% [100 µM],47.9% [100 µM],31% [100 µM],2% [100 µM] (active),23.1% [100 µM],–,–
O=C(Nc1ccc(C(=O)/C=C/c2ccc(N3CCOCC3)cc2)cc1)Nc1ccc([N+](=O)[O-])cc1,94.1%,77%,92.4%,94.4%,90.5%,72.5%,–,98.5%,111%,–
Cc1ccc(Cn2c(O)c(N=NC(=O)c3ccc(S(N)(=O)=O)cc3)c3ccccc32)cc1,104%,91.7%,92.7%,109%,109%,107%,–,108%,101%,–
COc1ccc(N(c2nc(-c3ccc([N+](=O)[O-])cc3)cs2)C(C)C)cc1,66.5%,52.7%,–,109%,81.7%,80.4%,81.1%,86.2%,85%,70
C=C(C)[C@@H]1CC[C@]2(C(=O)NCCNCCNC(=O)OC(C)(C)C)CC[C@]3(C)[C@H](CC[C@@H]4[C@@]5(C)CCC(=O)C(C)(C)[C@@H]5CC[C@]43C)[C@@H]12,52.4% [100 µM],22.2% [100 µM],44.4% [100 µM],60.4% [100 µM],49.8% [100 µM],34.7% [100 µM],32.3% [100 µM],52.2% [100 µM],37.8% [100 µM],–
C=C(C)[C@@H]1CC[C@]2(C(N)=O)CC[C@]3(C)[C@H](CC[C@@H]4[C@@]5(C)C/C(=C/c6cccnc6)C(=O)C(C)(C)[C@@H]5CC[C@]43C)[C@@H]12,10.7% [100 µM],6.37% [100 µM] (active),20.3% [100 µM],-6.45% [100 µM] (active),12.9% [100 µM],14.9% [100 µM],12.5% [100 µM],14.7% [100 µM],–,–
CC1(C)CC[C@]23CC[C@]4(C)[C@H](CC[C@@H]5[C@@]6(C)C/C(=C/c7ccncc7)C(=O)C(C)(C)[C@@H]6CC[C@]54C)[C@H]2[C@H]1OC3=O,93.5% [100 µM],41.1% [100 µM],51.9% [100 µM],111% [100 µM],47.7% [100 µM],70.1% [100 µM],85.2% [100 µM],64.4% [100 µM],-3.34% [100 µM] (active),–
CC(=O)O.CC(=O)O.O.[Fe],124%,135%,99.1%,105%,–,106%,108%,102%,93.2%,–
O=C(N/N=C\c1cc(Cl)ccc1O)N/N=C/c1cc(Cl)ccc1O,35.4%,29.4%,43.4%,75.6%,73.7%,49.1%,10.2%,16%,–,–
CCOc1cc(NC(=O)c2ccccc2)c(OCC)cc1N,110%,113%,113%,113%,114%,84.8%,108%,111%,–,–
CCOC(=O)c1cc(C#N)n2ncc3ccccc3c12,98.4%,105%,97.7%,84.7%,107%,92.4%,103%,97.7%,98.3%,–
CC1(C)CC[C@]2(C(N)=O)CC[C@]3(C)C(=CC[C@@H]4[C@@]5(C)C/C(=C/c6cccnc6)C(=O)C(C)(C)[C@@H]5CC[C@]43C)[C@@H]2C1,8.68% [100 µM] (active),-37.1% [100 µM] (active),-21.6% [100 µM] (active),-64% [100 µM] (active),6.72% [100 µM] (active),-29.5% [100 µM] (active),–,-25.7% [100 µM] (active),1.61% [100 µM] (active),–
Brc1ccc2c(c1)CN(C1CCCCC1)CO2,96.3%,103%,114%,97.9%,92.3%,107%,116%,97.5%,91.7%,–
C=C(C)[C@@H]1CC[C@]2(C(=O)OC)CC[C@]3(C)[C@H](CC[C@@H]4[C@@](C)(CCc5nn[nH]n5)[C@H](C(=C)C)CC[C@]43C)[C@@H]12,21.7% [100 µM],-0.796% [100 µM] (active),7.09% [100 µM] (active),5.88% [100 µM] (active),–,-8.32% [100 µM] (active),-60.4% [100 µM] (active),-7.5% [100 µM] (active),-31% [100 µM] (active),–
CC(=O)OC[C@]12CC[C@@H](C(=O)CBr)[C@@H]1[C@H]1CC[C@@H]3[C@@]4(C)CCCNC(C)(C)[C@@H]4CC[C@@]3(C)[C@]1(C)CC2,14.7% [100 µM],-36.1% [100 µM] (active),-26.1% [100 µM] (active),-74.4% [100 µM] (active),–,-61.3% [100 µM] (active),-85.3% [100 µM] (active),-38.8% [100 µM] (active),-22.7% [100 µM] (active),–
CCc1cccc(Cl)c1,103%,101%,104%,105%,107%,100%,–,103%,118%,–
Cc1nc(Cl)cc(N(c2cc(Cl)nc(C)n2)c2ncc(C(=O)Nc3c(C)cccc3Cl)s2)n1,86.9%,50.8%,63.1%,38.5%,–,-22% (active),49.9%,59.3%,-1.46% (active),–
c1coc2occoc=2o1,114%,100%,107%,101%,99.6%,109%,–,107%,104%,–
C=C(C)[C@@H]1CC[C@]2(C(=O)NCCNCCNCCN)CC[C@]3(C)[C@H](CC[C@@H]4[C@@]5(C)CC[C@H](O)C(C)(C)[C@@H]5CC[C@]43C)[C@@H]12,-4.72% [100 µM] (active),-8.15% [100 µM] (active),-12.9% [100 µM] (active),-83.4% [100 µM] (active),-14.2% [100 µM] (active),-81.4% [100 µM] (active),-66% [100 µM] (active),-13.1% [100 µM] (active),–,–
C=C(C)[C@@H]1CC[C@]2(COCCCN)CC[C@]3(C)[C@H](CC[C@@H]4[C@@](C)(CCCNCCCN)[C@H](C(=C)C)CC[C@]43C)[C@@H]12,44.4% [100 µM],-53.4% [100 µM] (active),-56.7% [100 µM] (active),-63.6% [100 µM] (active),–,-58.6% [100 µM] (active),-53.3% [100 µM] (active),-53.6% [100 µM] (active),-39.2% [100 µM] (active),–
COc1ccc(-c2c(C)nn3c(NCCN4CCOCC4)cc(C)nc23)cc1OC,79.8%,105%,103%,94.3%,101%,117%,–,99.8%,79%,–
COC(=O)c1cc(O)c2c(c1C(=O)OC)C[C@H]1[C@@H]3CC=C4C[C@@H](O)CC[C@]4(C)[C@H]3CC[C@]21C,31.5%,16.6%,63.9%,61.4%,83.7%,72.8%,–,44.2%,31.5%,–
COc1ncc(-c2ccc3nc(N)n(-c4ccccc4C(F)(F)F)c(=O)c3c2)cc1S(=O)(=O)Nc1ccc(F)cc1F,39%,2.65% (active),50.1%,14.7%,72.1%,8.17% (active),6.35% (active),25.4%,42.3%,–
